# Data as given in PubChem BioAssay (NCATS).
# Results filed as inconclusive are left out. A number with no mark means an inactive call. The source made the active and inactive calls. Calls come from the whole dose curve; as a rule, active = well fitted curve in the direction sought with a large enough effect; inconclusive = small, poorly fitted or top-dose-only effect, or another doubt; inactive = no such curve, though single readings can be large; an effect the other way counts as inactive or inconclusive.
# Columns and labels:
# [1] = BET inhibitor-based combinations targeting novel dependencies in MECOM-rearranged (r) AML: SET-2 cell line (AID 2202231); settings: SET-2 AML cells viability, CellTiter-Glo luminescence, 48 h; viability: active compounds read low, concentration not given here; note: nearly all actives have a fitted effect of over 35% in size;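 for viability: plate controls were DMSO treated cells for no effect and wells without cells for full effect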
# Outline: (§1)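 Viability of cells (500 per well) is scored by luminescent CellTiter-Glo at 48 hr post-dosing. Eleven-point titrations are normalized to DMSO and empty controls and reduced to AUC values.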
# [2] = BET inhibitor-based combinations targeting novel dependencies in MECOM-rearranged (r) AML: OCI-AML3 cell line (AID 2202232); settings: CellTiter-Glo luminescence, 48 h; Potency: OCI-AML3 viability; series mostly up to 46 µM; note: nearly all actives have a fitted effect of over 35% in size
# Outline: as §1
# [3] = BET inhibitor-based combinations targeting novel dependencies in MECOM-rearranged (r) AML: MV-4-11 cell line (AID 2202233); settings: MV-4-11 AML viability, CellTiter-Glo luminescence, 48 h; series mostly up to 46 µM; note: nearly all actives have a fitted effect of over 45% in size
# Outline: (§2)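 Using pin-tool transfer, drugs were added in 11 doses to cells (500/well), incubated 48 hr, and assessed with CellTiter-Glo. Z-AUC is a mean-centring transformation applied separately to each screened line.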
# [4] = BET inhibitor-based combinations targeting novel dependencies in MECOM-rearranged (r) AML: UCSD-AML1 cell line (AID 2202235); settings: UCSD-AML1 AML cells viability, CellTiter-Glo, 48 h; series mostly up to 46 µM; note: nearly all actives have a fitted effect of over 40% in size
# Outline: as §2
# [5] = BET inhibitor-based combinations targeting novel dependencies in MECOM-rearranged (r) AML: AML-191 cell line (AID 2202236; note: nearly all actives have a fitted effect of over 35% in size); settings: AML-191 viability, CellTiter-Glo luminescence, 48 h; series mostly up to 46 µM
# Outline: as §1
# [6] = BET inhibitor-based combinations targeting novel dependencies in MECOM-rearranged (r) AML: AML-194 cell line (AID 2202237; note: nearly all actives have a fitted effect of over 40% in size); settings: AML-194 (MECOM-r AML) viability, CellTiter-Glo, 48 h; series mostly up to 46 µM
# Outline: as §1
# [7] = BET inhibitor-based combinations targeting novel dependencies in MECOM-rearranged (r) AML: HNT-34 cell line (AID 2202234); settings: HNT-34 AML viability, CellTiter-Glo luminescence, 48 h; series mostly up to 46 µM; note: nearly all actives have a fitted effect of over 35% in size
# Outline: as §2
# Potency is the fitted concentration of half-maximal effect.
Structure (SMILES),Potency [1],Potency [2],Potency [3],Potency [4],Potency [5],Potency [6],viability [1] [%],Potency [7]
C[C@@H](Oc1ccc2[nH]nc(/C=C/c3cnn(CCO)c3)c2c1)c1c(Cl)cncc1Cl,1050 nM (active),8330 nM (active),296 nM (active),1050 nM (active),833 nM (active),934 nM (active),–,–
CN(C)CCNC(=O)NC[C@H]1CC[C@@H]2[C@H](O1)c1cc(C(F)(F)F)ccc1N[C@H]2c1ccccc1,742 nM (active),296 nM (active),296 nM (active),235 nM (active),332 nM (active),332 nM (active),–,–
CCNCCS(=O)(=O)NC[C@@]1(c2ccccc2)SC(NC(=O)C(C)(C)C)=NN1C(=O)C(C)(C)C,118 nM (active),4.2 nM (active),4.2 nM (active),4.7 nM (active),20.9 nM (active),–,–,–
CC(=O)NCC(=O)N1[C@@H]2CC[C@H]1c1ccc(Nc3ncc(C(F)(F)F)c(NC4CCC4)n3)cc12,4170 nM (active),14800 nM (active),41.7 nM (active),934 nM (active),833 nM (active),662 nM (active),–,–
CNc1ncc2cc(-c3cc(NC(=O)NCCC(C)(C)C)c(F)cc3C)c(C)nc2n1,2350 nM (active),662 nM (active),468 nM (active),1050 nM (active),–,–,–,–
COc1cc2ncn(-c3cc(OCc4ccccc4C(F)(F)F)c(C(N)=O)s3)c2cc1OC,1860 nM (active),1180 nM (active),2090 nM (active),2350 nM (active),1480 nM (active),1050 nM (active),–,–
COc1ccc(S(=O)(=O)Nc2cc(-c3csc(C#N)c3)ccc2C)cc1,209 nM (active),148 nM (active),235 nM (active),148 nM (active),132 nM (active),332 nM (active),–,–
CC(C)(O)c1coc(S(=O)(=O)NC(=O)Nc2c3c(cc4c2CCC4)CCC3)c1,–,inactive,inactive,inactive,inactive,inactive,126,–
Cc1ccc(S(=O)(=O)Nc2cc(-c3ccc(C#N)s3)ccc2C)cc1,74.2 nM (active),93.4 nM (active),105 nM (active),66.1 nM (active),74.2 nM (active),83.3 nM (active),–,–
CNS(=O)(=O)Nc1nccc(Cc2c(C)c3ccc(Oc4ncccn4)cc3oc2=O)c1F,3720 nM (active),33.2 nM (active),–,525 nM (active),–,–,–,–
CCCCC[C@H](O)/C=C/[C@H]1[C@H](O)CC(=O)[C@@H]1CCCCCCC(=O)O,–,9340 nM (active),–,11800 nM (active),inactive,inactive,103,16600 nM (active)
CC(=O)O/N=C1\C(=O)N(Cc2cc(Cl)ccc2Cl)c2ccc(Cl)cc21,9340 nM (active),13200 nM (active),–,–,2350 nM (active),2630 nM (active),–,2950 nM (active)
c1ccc(-c2nn3c(c2-c2ccnc4cc(OCCN5CCOCC5)ccc24)CCC3)nc1,–,inactive,–,20900 nM (active),18600 nM (active),–,81.4,–
CNC(=O)CCc1cc(-c2ccc(-c3ccc(C(F)(F)F)cc3)cc2)n(-c2ccc(N3CCNCC3)cc2)n1,7420 nM (active),5900 nM (active),–,–,5900 nM (active),7420 nM (active),–,8330 nM (active)
CC(C)C[C@H](NC(=O)[C@H](Cc1ccccc1)NC(=O)OCc1ccccc1)C(=O)C=O,–,inactive,–,–,26300 nM (active),inactive,114,inactive
C#CCN(C)CC1=Cc2ccccc2Oc2ccccc21,–,inactive,–,inactive,inactive,inactive,106,inactive
Cc1ccc(Sc2ccccc2N2CCNCC2)c(C)c1,18600 nM (active),20900 nM (active),–,16600 nM (active),18600 nM (active),11800 nM (active),–,16600 nM (active)
O=C(O)CC(C(=O)O)n1c(O)c(C2=c3cc(Br)ccc3=NC2=O)sc1=S (configuration not stated),–,inactive,–,inactive,inactive,inactive,100,inactive
Cc1oc(=O)oc1CN1CCN(c2cc3c(cc2F)c(=O)c(C(=O)O)c2n3C(C)S2)CC1 (configuration not stated),–,inactive,–,inactive,inactive,inactive,116,inactive
C=C1CCC2[C@](C)(CO)C(O)CC[C@]2(C)C1C/C=C1/C(=O)OCC1O (some centres not stated),14800 nM (active),7420 nM (active),–,11800 nM (active),7420 nM (active),9340 nM (active),–,5900 nM (active)
COc1cc([C@@H](CC(=O)O)c2ccc(C)c(CN3C[C@@H](C)Oc4ccccc4S3(=O)=O)c2)cc2nnn(C)c12,–,inactive,–,inactive,–,inactive,67.3,inactive
COc1ccc(CNC(=O)c2cc(-c3cncc(Cl)c3)cnc2-c2ccccn2)nc1OC,–,inactive,–,inactive,inactive,inactive,109,inactive
Cc1ccc(C2=Nc3ccc(Cl)cc3OC2)cc1,8330 nM (active),10500 nM (active),–,inactive,inactive,inactive,–,–

Structure (SMILES),Potency [1],Potency [2],Potency [3],Potency [4],Potency [5],Potency [6],viability [1] [%],Potency [7]
CN1N=C(N)c2cn([C@@H]3O[C@H](COP(=O)(O)O)[C@@H](O)[C@@H]3O)c3ncnc1c23,2630 nM (active),1320 nM (active),–,1180 nM (active),2350 nM (active),1660 nM (active),–,468 nM (active)
C#Cc1cccc(Nc2ncnc3cc4c(cc23)OCCOCCOCCO4)c1,–,inactive,–,–,–,inactive,93.5,18600 nM (active)
O=C(/C=C/c1cccnc1)NCCCCC1CCN(C(=O)c2ccccc2)CC1,–,4.2 nM (active),–,8.3 nM (active),5.9 nM (active),inactive,119,–
c1ccc2c(Cc3c[nH]c4ccccc34)c[nH]c2c1,–,inactive,–,inactive,inactive,inactive,103,–
O=C(Cc1ccccc1)Nc1nnc(CCSCCc2nnc(NC(=O)Cc3ccccc3)s2)s1,9340 nM (active),468 nM (active),–,–,–,inactive,–,inactive
COc1ccnc(CS(=O)c2nc3ccc(OC(F)F)cc3[nH]2)c1OC (configuration not stated),–,23500 nM (active),–,inactive,inactive,inactive,114,inactive
CC(=O)CC(c1ccccc1)c1c(O)c2ccccc2oc1=O (configuration not stated),–,inactive,–,inactive,inactive,inactive,107,inactive
O=C(Nc1cccc(C(F)(F)F)c1)c1cccc2cc(Oc3cc(CO)ncn3)ccc12,–,inactive,–,inactive,inactive,inactive,103,–
O=C1CC[C@H](N2Cc3c(OCc4ccc(CN5CCOCC5)cc4)cccc3C2=O)C(=O)N1,–,inactive,–,–,inactive,inactive,102,inactive
C[C@]1(C(=O)N(CCCC(=O)O)Cc2cccc(Cl)c2)CCN1C(=O)c1csc2ccccc12,–,inactive,–,inactive,inactive,inactive,108,inactive
C=C1/C(=C/C=C2\CCCC3(C)[C@@H]([C@H](C)/C=C/C=C/C(O)(CC)CC)CC[C@@H]23)C[C@@H](O)C[C@@H]1O (some centres not stated),–,16600 nM (active),–,inactive,26300 nM (active),–,89.5,–
O=C(O)CCNc1cc(N2CCc3ccccc3CC2)nc(-c2cccnc2)n1,–,9340 nM (active),–,inactive,inactive,inactive,116,inactive
Nc1ccc(F)cc1NC(=O)c1ccc(CNC(=O)/C=C/c2cccnc2)cc1,13200 nM (active),4170 nM (active),–,5250 nM (active),16600 nM (active),14800 nM (active),–,–
Cc1cc(C)c2c(c1)[C@@H](N(Cc1cc(C(F)(F)F)cc(C(F)(F)F)c1)c1nnn(C)n1)CCCN2CC1CCC(C(=O)O)CC1 (some centres not stated),–,8330 nM (active),–,inactive,–,inactive,101,18600 nM (active)
O=C1Cc2cc(C(=O)NC3C[C@H]4CC[C@@H](C3)N4S(=O)(=O)CC3CCN(CCCC(F)(F)F)CC3)c(Cl)cc2N1 (some centres not stated),–,inactive,–,inactive,inactive,inactive,107,inactive
COc1ncc(Nc2ncc(C(C)N3CCN(S(C)(=O)=O)CC3)cc2-c2nc(C)nc(N)n2)cc1F (configuration not stated),–,662 nM (active),–,–,–,inactive,73.4,inactive
C#C[C@]1(O)CC[C@H]2[C@@H]3[C@H](C)CC4=C(CCC(=O)C4)[C@H]3CC[C@@]21C,–,16600 nM (active),–,inactive,inactive,inactive,111,–
Clc1ccc(CCC(Cn2ccnc2)Sc2c(Cl)cccc2Cl)cc1 (configuration not stated),–,inactive,–,inactive,inactive,inactive,81.3,–
CC(C)(O)CS(=O)(=O)Nc1ccc2c(c1)CCN(C(=O)COc1cccnc1)C2,–,23.5 nM (active),–,332 nM (active),66.1 nM (active),inactive,108,66.1 nM (active)
O=C(/C=C\n1cnc(-c2cc(C(F)(F)F)cc(C(F)(F)F)c2)n1)NNc1ccccn1,934 nM (active),833 nM (active),–,468 nM (active),525 nM (active),417 nM (active),–,–
C[C@@H](O[C@H]1OCCN(Cc2n[nH]c(=O)[nH]2)[C@@H]1c1ccc(F)cc1)c1cc(C(F)(F)F)cc(C(F)(F)F)c1,20900 nM (active),18600 nM (active),–,–,16600 nM (active),–,–,18600 nM (active)
CC[C@]12C=CCN3CC[C@@]4(c5cc([C@@]6(C(=O)OC)CC7C[C@@H](C(C)(F)F)CN(Cc8c6[nH]c6ccccc86)C7)c(OC)cc5N(C)[C@H]4[C@@](O)(C(=O)OC)[C@@H]1OC(C)=O)[C@@H]32 (some centres not stated),1660 nM (active),296 nM (active),–,468 nM (active),372 nM (active),332 nM (active),–,–
